Source: PubChem BioAssay (several laboratories)
Insulin prom inh – TRM-6 insulin promoter activity inhibition. TRM-6 cells (human fetal islet line), insulin promoter-eGFP reporter, imaging; reporter expression induced with tamoxifen. inhibition, % at 2 µM. actives 0.9% (n = 130,000);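 active means inhibition above the mean plus 3 SD, with well images judged a real hit on visual review, cut at about 60% in these data, passing the limit was not always enough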
Cl transport mod – modulates chloride dependent transport by human KCC2 | B-score of Tl+ flux slope (higher = more flux/activation; lower = inhibition) at 10 µM | KCC2 cells, thallium flux FluoZin-2 fluorescence | Q9H2X9 | actives 2.2% (n = 190,000) | AID 1456;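 active means thallium flux slope and its plate-corrected score both differing from the plate sample mean at a set confidence after two filtering rounds, in either direction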;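 further: slope of fluorescence scaled to starting intensity during 10 to 20 s after thallium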
ROMK primary – modulators of human ROMK potassium channel; AID 1918; B-score at 10 µM; P48048; Tet-inducible ROMK, thallium flux fluorescence; actives lie on both sides; actives 2% (n = 130,000);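 active means signal ratio slope over the read window, or its plate-corrected B-score, at least 3 SD from the plate mean, either direction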;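 further: B-score of the F/F0 ratio slope over 7 to 12 s after thallium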
Target sequence (P48048 whole entry, looked up): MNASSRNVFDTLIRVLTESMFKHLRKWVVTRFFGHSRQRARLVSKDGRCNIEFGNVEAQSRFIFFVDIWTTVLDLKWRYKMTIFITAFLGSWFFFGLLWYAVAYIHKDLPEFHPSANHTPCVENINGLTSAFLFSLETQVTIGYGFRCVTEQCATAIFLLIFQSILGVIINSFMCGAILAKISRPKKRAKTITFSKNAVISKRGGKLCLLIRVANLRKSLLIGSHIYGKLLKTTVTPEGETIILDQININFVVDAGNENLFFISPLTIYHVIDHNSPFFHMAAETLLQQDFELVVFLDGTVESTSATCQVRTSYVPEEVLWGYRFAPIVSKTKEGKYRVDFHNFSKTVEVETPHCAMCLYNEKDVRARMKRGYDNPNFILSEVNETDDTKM
WT yeast gro inh – growth inhibition of WT yeast, mitochondrial fusion screen; mitochondrial fusion phenotypic screen, WT strain; inhibition, % at 10 µM; actives 2.1% (n = 190,000); AID 1362; in the data active means inhibition above about 58%; tested in S. cerevisiae
Insulin prom up – MIN6 insulin promoter up-regulation. MIN6 insulin promoter-GFP reporter, high-content imaging; active compounds read high. z-score at 5 µM. actives 0.3% (n = 190,000). AID 1625;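 active means z-score above 3 at 5 µM with at least 500 cells counted in the well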
L major viab – Leishmania major promastigote growth inhibition | Leishmania major promastigotes, resazurin fluorescence viability | actives 9% (n = 200,000) | inhibition, % at 10 µM | AID 1063; in the data active means inhibition above about 50%;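 further: promastigotes grown with compound for 44 hours at 28 °C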
A number is an active result; . = inactive; ? = inconclusive; / = not tested or not shown. Only some compounds are listed: those with a hit (about 12% of all), similar ones and a draw of the others.

SMILES | Insulin prom inh | Cl transport mod | ROMK primary | WT yeast gro inh | Insulin prom up | L major viab
Cc1cccc(NC(=O)Cn2c(O)c(N=NC(=O)c3ccccc3O)c3ccccc32)c1 | / | . | / | . | . | .
CCOC(=O)N1CCN(C(=O)CNC(=O)c2nn(-c3ccc(OC)cc3)c(=O)c3ccccc23)CC1 | . | . | / | . | . | .
CCOc1[nH]n(-c2ccccc2)c(=O)c1C=NCc1ccncc1 | / | . | . | . | . | .
O=C(CCSc1nnc2ccccn12)Nc1ccc2c(c1)OCO2 | . | . | / | . | . | .
O=C(CC1SC(=Nc2ccc(OC(F)F)cc2)N(CCN2CCOCC2)C1=O)Nc1ccc(F)cc1F (centres undefined) | / | . | . | . | . | 62
COc1ccc(C(=O)NC(=S)NNC(=O)c2ccc(NC(C)=O)cc2)cc1Br | / | / | . | . | . | 77
O=C(NCC1CCCO1)c1ccc2c(=O)n(CCc3ccccc3)c(=O)[nH]c2c1 (centres undefined) | / | . | / | . | . | .
COc1ccc(C(=O)CSc2nc(C)cc(=O)[nH]2)cc1 | . | . | . | . | . | .
CCN(CC)c1cc(C)c2cc(NC(=O)c3ccc(Br)o3)ccc2n1 | . | . | / | . | . | 80
COc1cccc(NC(=S)NNC(=O)C(C)n2nc(C)c([N+](=O)[O-])c2C)c1 (centres undefined) | / | . | . | . | . | .
COc1cc(OC)cc(C(=O)Nc2ccc3c(c2)COC3=O)c1 | . | . | / | . | . | .
CCOC(=O)C1(Cc2ccccc2C(F)(F)F)CCN(C2CCN(C(C)C)CC2)CC1 | . | . | . | . | . | 99
O=C(O)CSc1ccnc2cc(Cl)ccc12 | / | . | . | / | . | /
Cc1cccnc1NC(=O)c1c(O)c2ccccc2n(C)c1=O | . | . | / | . | . | .
Nc1cnn(Cc2ccccc2F)c1 | / | . | . | . | . | 100
CC(C)CCNC(=O)Cn1c(=O)oc2cc(S(=O)(=O)N3CCc4ccccc43)ccc21 | / | . | / | . | . | 98.8
CCOC(=O)c1cc(-c2ccccc2)sc1NC(=O)CN1C(=O)NC(CC)(c2ccc(F)cc2)C1=O (centres undefined) | . | . | . | . | . | .
O=C(Cc1cccc2ccccc12)N/N=C1\CCCc2ccccc21 | . | . | / | / | / | 63.6
CSCCC(C(=O)OC1CCOC1=O)N1C(=O)c2ccccc2C1=O (centres undefined) | . | . | / | . | . | .
COc1ccc(CNS(=O)(=O)NCc2ccc(OC)c(OC)c2)cc1 | . | . | / | . | . | .
Cc1cc(C)n2nc(SCC(=O)c3cccs3)nc2n1 | / | . | . | . | . | .
CCOc1ccc(-c2cn(-c3ccc(OC)cc3)c(SC)n2)cc1 | . | . | . | . | . | 51
CCNC(=O)NC(=O)C(C)OC(=O)CCCSc1nc2ccccc2s1 (centres undefined) | . | . | / | . | . | 64
Cc1cc(Nc2cccc(C(F)(F)F)c2)n2nc(C)nc2n1 | . | . | . | 79.1 | . | .
CC1(c2nnc(Cc3ccccc3)o2)CC(c2cccc(Cl)c2)=NO1 (centres undefined) | / | . | / | / | . | /
SMILES | Insulin prom inh | Cl transport mod | ROMK primary | WT yeast gro inh | Insulin prom up | L major viab
Cc1oc(-c2ccc(Cl)cc2)nc1CN1CCC(C(=O)NCCCN2CCOCC2)CC1 | / | . | / | . | . | 101
Cc1ccc(S(=O)(=O)N(C)c2ccc(OCC(=O)Nc3nc(-c4ccccc4)cs3)cc2)cc1 | . | . | / | . | . | 89
O=C(CSc1nc2cc(Cl)ccc2o1)c1cccs1 | / | . | / | . | . | 57
Cc1ccc(S(=O)(=O)N2CCN(CC(=O)N/N=C/C=C/c3ccccc3)CC2)cc1 | . | . | . | . | . | .
O=C(NNc1ccccn1)C(c1ccccc1)c1ccccc1 | . | . | . | . | . | .
O=C(Nc1cccc(NC(=O)c2ccco2)c1)c1ccc2c(c1)OCO2 | . | . | . | . | . | 81.0
COCCNC(=O)/C(C#N)=C/c1ccc(-c2ccc(OC)cc2[N+](=O)[O-])o1 | . | . | / | . | . | .
COc1ccc(NC(=O)c2cc3n(n2)C(C(F)(F)F)CC(c2ccc4c(c2)OCO4)N3)cc1OC (centres undefined) | / | . | / | 68 | / | .
Cc1cc(OCC(=O)Nc2ccncc2)ccc1Br | . | / | . | . | . | .
COc1cc(OC)nc(Oc2ccccc2C(=O)Oc2ccc(C)cc2)n1 | . | . | / | . | / | .
COc1ccc(C(c2nnnn2C2CCCC2)N2CCc3ccccc3C2)cc1OC (centres undefined) | . | . | . | . | . | 60.4
CCCN1C/C(=C/c2cccc([N+](=O)[O-])c2)C(=O)/C(=C/c2cccc([N+](=O)[O-])c2)C1 | / | / | . | . | . | 101
COc1cccc(N2CCN(C(c3ccccn3)c3nnnn3C(C)(C)C)CC2)c1 (centres undefined) | . | . | . | . | . | .
Cc1ccc2nc(-c3ccc(SCC(=O)Nc4nc(C)cs4)nc3)[nH]c2c1 | . | . | . | . | . | 53
Cc1cc(S(=O)(=O)N2CCN(Cc3ccccc3)CC2)c(C)s1 | / | . | / | . | . | .
COc1ccc(-n2c(SCCC(=O)O)nnc2-c2ccncc2)cc1 | 81 | . | . | . | . | .
CN(C)c1ccc(/C=N/n2c(-c3cccnc3)n[nH]c2=S)cc1 | / | . | . | . | . | .
CCOC(=O)c1c(C)c(C(=O)Nc2ccc3c(c2)OCCO3)c(C)n1CC | / | / | . | . | . | .
COC(=O)c1sc(N)c(C(=O)OC)c1COC(=O)c1c(C)noc1C | / | . | / | . | . | .
C=C(C)C1Cc2nc(N)nc(C)c2C1 (centres undefined) | . | / | . | . | . | .
O=C(NCc1ccco1)c1scc2c1OCCO2 | . | / | . | . | . | .
CCOc1ccc(-c2nnc(SCc3nnc(-c4ccccc4)o3)n2-c2ccccc2F)cc1 | / | / | . | . | . | 99
COc1ccc(Cc2nn3c(-c4ccccc4Br)nnc3s2)cc1 | . | . | / | . | . | .
CC(=O)c1sc(-c2ccccc2)cc1N | / | . | / | / | . | /
CC(NC(=S)NCCN1CCOCC1)C12CC3CC(CC(C3)C1)C2 (centres undefined) | / | . | . | . | . | 91
CCOc1ccc(OCC)c(S(=O)(=O)NCCCN2CCOCC2)c1 | . | . | / | . | . | .
COc1cccc(Nc2nc(-c3cccs3)nc3ccccc23)c1 | . | . | / | 66 | . | 99
CC1=C/C(=N\OS(=O)(=O)c2ccccc2)C(C)=CC1=O | . | . | . | . | ? | 100
